Our source for the growth values is PubChem BioAssay (NCI).

This is part of a sample that, as a whole, favours compounds with a hit. Of some 83,000 tested, about 20% had one in any assay.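 Cell lines were cultured in 96-well plates, exposed to a single compound concentration, and assessed for percent growth 48 hours later.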 Activity calls are given as the source filed them. The calls were made as follows: active = growth percent below 10; inactive = the rest.

In the assay the test system is NCI-H23 lung. As to the kind of experiment: NCI-60 one-dose screen, 48 h (100 = growth as untreated, 0 = no growth, -100 = all killed). The note with it: 10 µM.
`CCN1CCN(CCC(=O)Nc2cccc(-n3cc(-c4ccncc4)c(-c4ccc(Cl)c(OC)c4)n3)c2)CC1`: the growth was 32.2% (inactive).

On to `O=C1/C=C/[C@@H](O)[C@@H]2C[C@@H](O)C[C@H]2/C=C/CCC[C@H](C(F)(F)F)O1`, for which the growth is -30.8% (active). Next, `CC[C@@H](C(=O)[C@@H](C)[C@@H](O)[C@H](C)[C@@H]1O[C@@H]([C@@H](CC)C(=O)N(CC)CC)CC[C@@H]1C)C1O[C@]2(C=CC(=O)[C@]3(CC[C@@](C)([C@H]4CC[C@](O)(CC)[C@H](C)O4)O3)O2)[C@H](C)C[C@@H]1C` (stereo not given in full): 20% (inactive); `COc1ccc(-c2cc(-c3ccc(Cl)cc3)nc(SCCCCCCC(=O)NO)n2)cc1OC`: 42.7% (inactive). For the compound `N#CCc1csc(Cc2ccccc2)n1`, the growth was 97.2% (inactive).

Consider `CC(C)(C)OC(=O)CN1CCc2c(sc3ncnc(N/N=C/c4ccccc4Br)c23)C1`, for which the growth was 80.2% (inactive).

In the case of `CC(CN(C)C)Oc1ccccc1NC1=C(Cl)C(=O)C(Nc2ccccc2OC(C)CN(C)C)=C(Cl)C1=O` (stereo not given), the growth was -70.7% (active). In the case of `Nc1ccn(Cc2nnc(CCC(=O)c3nc4ccccc4[nH]3)o2)c(=O)n1`, the growth was 74.5% (inactive). In the case of `CC(C)(C)OC(=O)CN1CCc2c(sc3ncnc(N/N=C/c4cccc5ccccc45)c23)C1`, the growth was 40.6% (inactive). For `CCOC(=O)c1cc(C(=O)c2ccc(Cl)cc2)n2ccc(-c3cc[n+](CC(=O)c4ccc(OC)cc4)cc3)cc12`, the growth was 88.2% (inactive).

Consider `NS(=O)(=O)Oc1ccc(NC(=O)C2CCCCCC2)cc1`, for which the growth was 97.4% (inactive).

As to `NNC(=O)Oc1c(Cl)cc(Cl)cc1[N+](=O)[O-]`, the growth is 97.8% (inactive). `O=C1c2ccccc2C(=O)c2c1ccc(C(Br)Br)c2[N+](=O)[O-]`: the growth is 4.98% (active). Turning to `COc1ccc(NC(=O)C2CC3C=CC2C3)c([N+](=O)[O-])c1` (stereo not given), the growth is 96% (inactive). Next, `CC[C@@H](C(=O)[C@H](C)[C@H](O)[C@@H](C)[C@H]1O[C@H]([C@@H](CC)C(=O)N(CC)CC)CC[C@H]1C)C1O[C@]2(C=C[C@@H](O)[C@]3(CC[C@@](C)([C@H]4CC[C@](O)(CC)[C@H](C)O4)O3)O2)[C@H](C)C[C@@H]1C` (stereo not given in full): 18.6% (inactive); `COc1cc(-c2nn(-c3cccc(NC(=O)NCCNC(=O)c4cccc(C(F)(F)F)c4)c3)cc2-c2ccncc2)ccc1Cl`: 57% (inactive); `O=C(O)c1cc([N+](=O)[O-])ccc1Oc1ccccc1`: 101% (inactive). Take `CCOC(=O)c1cc(C(=O)c2cc(OC)c(OC)c(OC)c2)n2nc(C)ccc12`: the growth is 39.2% (inactive). Regarding `CC[C@@H](C(=O)[C@@H](C)[C@@H](O)[C@H](C)[C@@H]1O[C@@H]([C@@H](CC)C(=O)O)CC[C@@H]1C)C1O[C@]2(C=CC(=O)[C@]3(CC[C@@](C)([C@H]4CC[C@](O)(CC)[C@H](C)O4)O3)O2)[C@H](C)C[C@@H]1C` (stereo not given in full), the growth was 30.5% (inactive). On to `Cc1ccc(S(=O)(=O)N(C)CCCCCC(=O)O)cc1`, for which the growth was 99.1% (inactive).

Consider `COc1ccc(C2=Cn3c(CCC(=O)c4nc5ccccc5[nH]4)nnc3SC2)cc1`, for which the growth is 94.5% (inactive). Under `CCCN(CCC)C(=O)[C@H](CC)[C@@H]1CC[C@@H](C)[C@@H]([C@H](C)[C@@H](O)[C@@H](C)C(=O)[C@H](CC)C2O[C@]3(C=C[C@@H](O)[C@]4(CC[C@@](C)([C@H]5CC[C@](O)(CC)[C@H](C)O5)O4)O3)[C@H](C)C[C@@H]2C)O1` (stereo not given in full) stands -9.41% (active); under `OCC1OC(n2cnc3c(NCc4ccco4)ncnc32)C(O)C1O` (stereo not given), 18% (inactive); under `CC[C@@H](C(=O)[C@H](C)[C@H](O)[C@@H](C)[C@H]1O[C@H]([C@@H](CC)C(=O)O)CC[C@H]1C)C1O[C@]2(C=C[C@@H](O)[C@]3(CC[C@@](C)([C@H]4CC[C@](O)(CC)[C@H](C)O4)O3)O2)[C@H](C)C[C@@H]1C` (stereo not given in full), 13.4% (inactive).

As for `O=C(/C=C/c1cccc(B(O)O)c1)c1cccc(B(O)O)c1`, the growth is -0.41% (active). Take `Cc1ccc(Cl)cc1NC(=O)CCl`: the growth is 74.2% (inactive). Take `COc1cc(/C=C/c2cc(/C=C/c3ccc(O)c(OC)c3)nc(N)n2)ccc1O`: the growth was -2.79% (active).

Take `C/C(=N\O)c1ccc(NC(=O)CSc2nnc(-c3ccccc3)n2-c2ccccc2)cc1`: the growth is 76.6% (inactive). For the compound `O=C(NCCCNS(=O)(=O)c1ccc(Cl)cc1)Nc1ccc(-n2cc(-c3ccncc3)c(-c3ccc(Cl)c(O)c3)n2)cc1`, the growth is 42% (inactive). Take `CS(=O)(=O)c1nccc(-c2c(-c3cccc(OCCN4CCOCC4)c3)nc3sccn23)n1`: the growth was 90.3% (inactive). For `C=CCSC(CC)(CC)C(=O)NC`, the growth was 99.4% (inactive). Under `CCn1c(SC/C(=N/O)c2ccccc2)nnc1-c1ccccc1` stands 103% (inactive); under `CCN(CC)CCOc1ccc2c(c1O)C(=O)c1ccccc1C2=O`, 82.4% (inactive); under `CS(=O)(=O)c1nccc(-c2c(-c3cccc(O)c3)nc3sccn23)n1`, 109% (inactive).

For `CC(=O)[C@H]1CC[C@]2(C)[C@@H]1CC[C@@H]1[C@@]3(C)CC(CCC#N)(CCC#N)C(=O)C(C)(C)[C@@H]3CC[C@]12C`, the growth is 86.7% (inactive). For `COc1cc(-c2nn(-c3cccc(NC(=O)CN4CCOCC4)c3)cc2-c2cccnc2)ccc1Cl`, the growth is 90.9% (inactive). As to `CNS(=O)(=O)Oc1ccc(-c2sc3cc(OS(=O)(=O)NC)ccc3c2C(=O)c2ccc(OCCN3CCCCC3)cc2)cc1`, the growth is 65.6% (inactive).

As to `Clc1ccc(/C=C2\CCCC3C2=Nc2ccccc2NC3c2ccc(Cl)cc2)cc1` (stereo not given), the growth is 83.3% (inactive). On to `CCOS(=O)(=O)c1c(C(C)C)cc(C(C)C)cc1C(C)C`, for which the growth was 98.4% (inactive).

For `COc1cc(/C=C/c2cc(/C=C/c3ccc(O)c(OC)c3)n(C(=O)Nc3ccccc3Cl)n2)ccc1O`, the growth was -25.8% (active).
